# PubChem BioAssay (EPA / NIEHS)
# The source made the active and inactive calls. Rule for the calls: active = hit-call score of the fitted dose curve at least 0.9, where 1 is the maximum; inactive = score below 0.9.
# Read-out: not listed separately
# Test: BSK_hDFCGF_Proliferation: Cell Proliferation Assessment in the BioMAP Diversity Plus: hDFCGF Assay (AID 2283059);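 note: curves fitted for both rise and fall of signal versus DMSO baseline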
# Conditions: primary human foreskin fibroblasts
# Procedure, shortened: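 Total protein read at 560 nm after 0.1% SRB staining of TCA-fixed human skin fibroblasts, […]. Activity is fitted in both directions relative to DMSO as baseline.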
Compound,outcome,AC50
CCCCOC(=O)CC(CC(=O)OCCCC)(OC(C)=O)C(=O)OCCCC,inactive,–
OC12N=C(c3ccccc3)SC1Cc1cc(Cl)ccc12 (stereo not drawn),inactive,–
CCCCCCCCCCCC[N+](C)(C)C,–,8.97 µM (active)
Clc1ccccc1C(c1ccccc1)(c1ccccc1)n1ccnc1,–,5.53 µM (active)
O=C=NCCCCCCN=C=O,inactive,–
CCCCCc1ccc(N)cc1,–,9.38 µM (active)
O=C(OCCCCCCOC(=O)c1ccccc1)c1ccccc1,inactive,–
C[C@]12CC[C@@H]3c4ccc(O)cc4CC[C@H]3[C@@H]1CCC2=O,–,17.6 µM (active)
O=c1c(-c2ccc(O)cc2)coc2cc(O)cc(O)c12,–,11.7 µM (active)
C[C@]12CC[C@@H]3c4ccc(O)cc4CC[C@H]3[C@@H]1CC[C@H]2O,inactive,–
CCCCCCCCCCCO,–,20 µM (active)
Oc1ccc2ccccc2c1,inactive,–
O=C1c2ccccc2C(=O)N1CCc1noc(-c2ccc(CN3CCCCCC3)s2)n1,inactive,–
CCO[Si](CCCNC(N)=O)(OCC)OCC,inactive,–
CCCOC(=O)c1cc(O)c(O)c(O)c1,–,8.01 µM (active)
CCCCCCCCCC(=O)O,inactive,–
CN(C[C@@H](CC[N+]12CCC(C3CCCCC3)(CC1)CC2)c1ccc(Cl)c(Cl)c1)C(=O)c1cc(C(F)(F)F)cc(C(F)(F)F)c1,–,5.55 µM (active)
Cc1cn([C@H]2C[C@H](N=[N+]=[N-])[C@@H](CO)O2)c(=O)[nH]c1=O,inactive,–
Cc1cc(F)ccc1-c1cc(N2CC[C@@H](O)[C@H]2CO)ncc1N(C)C(=O)C(C)(C)c1cc(C(F)(F)F)cc(C(F)(F)F)c1,–,10.9 µM (active)

Compound,outcome,AC50
CC[C@@H]1C[C@H](N(Cc2cc(C(F)(F)F)cc(C(F)(F)F)c2)C(C)=O)c2cc(C(F)(F)F)ccc2N1C(=O)OC(C)C,inactive,–
CC(=O)N1CCN(c2ccc(OC[C@H]3CO[C@](Cn4ccnc4)(c4ccc(Cl)cc4Cl)O3)cc2)CC1,–,20 µM (active)
CCCCCCCC[Si](OCC)(OCC)OCC,–,28.3 µM (active)
O=C1CCC(C2CCCCC2)CC1,–,19.5 µM (active)
CN1C(=O)N(c2ccccc2Br)Cc2cnc(Nc3ccc4c(c3)OCC(CO)O4)nc21 (stereo not drawn),–,11.9 µM (active)
CN(C)c1ccc(C(=C2C=CC(=[N+](C)C)C=C2)c2ccc(N(C)C)cc2)cc1,–,1.39 µM (active)
CCCCCCCCCCCCO,–,26.5 µM (active)
CCCC(=O)OCCC(C)C,inactive,–
c1ccc2n[nH]nc2c1,inactive,–
O=CCCCC=O,–,25.3 µM (active)
COc1ccc2cc(S(=O)(=O)N[C@H](CC(=O)N[C@H](Cc3ccc(CN4[C@H](C)CCC[C@@H]4C)cc3)C(=O)N(C)C(C)C)c3ccc4c(c3)OCO4)ccc2c1,–,9.97 µM (active)
Cc1ccc2oc(CN(Cc3ccccc3)C(=O)Nc3c(F)cc(F)cc3F)c(-c3ccc(Cl)cc3)c2c1,inactive,–
O=c1ccc2ccccc2o1,–,8.81 µM (active)
Cc1ncc(CO)c(CO)c1O,inactive,–
Cc1cccc2ccccc12,inactive,–
CCCCCCCCN(C)CCCCCCCC,inactive,–
Cc1occc1C(=O)Nc1ccc(C(=O)N2CCC(F)(F)/C(=C\C(=O)N3CCC(N4CCCCC4)CC3)c3ccccc32)cc1,inactive,–
CC[C@H](NC(=O)c1cc(F)ccc1NS(=O)(=O)c1cccc2cccnc12)c1ccccc1,–,21.5 µM (active)
Cc1ccc(C(C)C)cc1,inactive,–

# Read-out: Macrophage colony-stimulating factor (MCSF), CSF1 (gene 1435)
# Test: BSK_hDFCGF_MCSF: BioMAP Diversity Plus: hDFCGF Assay for Macrophage colony-stimulating factor (MCSF) Biomarker Activity (AID 2283060)
# Conditions: primary human foreskin fibroblasts; actives raise or lower the signal
# Procedure, shortened: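 M-CSF levels read by ELISA at 24 h post-dosing in human skin fibroblasts. Parallel cultures stained with SRB assessed cytotoxicity at the same time point; response fitted in both directions against the DMSO baseline.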
Compound,outcome,AC50
OC12N=C(c3ccccc3)SC1Cc1cc(Cl)ccc12 (stereo not drawn),inactive,–
C[C@]12CC[C@@H]3c4ccc(O)cc4CC[C@H]3[C@@H]1CCC2=O,inactive,–
O=C1c2ccccc2C(=O)N1CCc1noc(-c2ccc(CN3CCCCCC3)s2)n1,inactive,–
CCO[Si](CCCNC(N)=O)(OCC)OCC,inactive,–
CCCOC(=O)c1cc(O)c(O)c(O)c1,inactive,–
CN(C[C@@H](CC[N+]12CCC(C3CCCCC3)(CC1)CC2)c1ccc(Cl)c(Cl)c1)C(=O)c1cc(C(F)(F)F)cc(C(F)(F)F)c1,–,7.28 µM (active)
Cc1cn([C@H]2C[C@H](N=[N+]=[N-])[C@@H](CO)O2)c(=O)[nH]c1=O,inactive,–
Cc1cc(F)ccc1-c1cc(N2CC[C@@H](O)[C@H]2CO)ncc1N(C)C(=O)C(C)(C)c1cc(C(F)(F)F)cc(C(F)(F)F)c1,–,11.1 µM (active)
CC[C@@H]1C[C@H](N(Cc2cc(C(F)(F)F)cc(C(F)(F)F)c2)C(C)=O)c2cc(C(F)(F)F)ccc2N1C(=O)OC(C)C,inactive,–
CN1C(=O)N(c2ccccc2Br)Cc2cnc(Nc3ccc4c(c3)OCC(CO)O4)nc21 (stereo not drawn),–,20.4 µM (active)
CN(C)c1ccc(C(=C2C=CC(=[N+](C)C)C=C2)c2ccc(N(C)C)cc2)cc1,–,1.77 µM (active)
CCCCCCCCCCCCO,–,33.4 µM (active)
CCCC(=O)OCCC(C)C,inactive,–
O=c1ccc2ccccc2o1,inactive,–
Cc1occc1C(=O)Nc1ccc(C(=O)N2CCC(F)(F)/C(=C\C(=O)N3CCC(N4CCCCC4)CC3)c3ccccc32)cc1,inactive,–
